Rows were chosen to be rich in hits. Some 3% of all compounds tested hit in one or more screens of this group.
PAFAH2 FP inh: inhibitors of human PAFAH2. recombinant PAFAH2, FP-rhodamine activity probe, fluorescence polarization. inhibition, % at 3.39 µM. 340,000 compounds, 0.99% hits. AID 492956;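 active means inhibition above the mean over all tested compounds plus 3 SD, cut at about 30% in these data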;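 further: inhibitors block probe labeling of enzyme so polarization drops; 0% = enzyme with DMSO and 100% = wells lacking PAFAH2 protein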
PAFAH1B2 FP inh: PAFAH1B2 (human) inhibition; P68402; recombinant PAFAH1B2, FP-rhodamine activity probe, fluorescence polarization; inhibition, % at 3.39 µM; 340,000 compounds, 1.2% hits; AID 492953;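 active means inhibition above the mean of all tested compounds plus 3 SD, cut at about 24% in these data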;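 further: 0% = enzyme with DMSO and 100% = wells lacking PAFAH1B2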
Target sequence (P68402 whole entry, looked up): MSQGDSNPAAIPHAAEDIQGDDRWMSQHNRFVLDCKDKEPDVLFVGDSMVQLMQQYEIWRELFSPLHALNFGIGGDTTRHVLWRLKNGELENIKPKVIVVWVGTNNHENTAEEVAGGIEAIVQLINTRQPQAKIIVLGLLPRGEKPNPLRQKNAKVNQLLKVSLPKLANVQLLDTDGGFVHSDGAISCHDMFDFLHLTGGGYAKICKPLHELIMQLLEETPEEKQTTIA
DAGLB inhibitor: diacylglycerol lipase beta (human) inhibition. inhibition, % at 5.17 µM. 340,000 compounds, 0.059% hits. Q8NCG7. HEK293T DAGLB membrane lysate, EnzChek fluorogenic substrate; in the data active means inhibition above about 34%;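 further: 0% = enzyme with vehicle and 100% = wells lacking enzyme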
ATG4B inh: ATG4B (human) cysteine protease inhibition. inhibition, % at 8.33 µM. Q9Y4P1. ATG4B cleavage of LC3-PLA2, NBD-HPC fluorescence, 1 h. AID 504462. 340,000 compounds, 0.51% hits; in the data active means inhibition above about 40%
pPAFAH FP inh: pPAFAH (human) enzyme inhibition; AID 463082; inhibition, % at 3.39 µM; recombinant pPAFAH, FP-rhodamine probe fluorescence polarization; 330,000 compounds, 1.5% hits; Q13093;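 active means inhibition above the mean inhibition across the screen plus 3 SD, cut at about 25% in these data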;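 further: inhibitors block binding of the rhodamine activity-based probe so polarization drops; 0% = enzyme with DMSO and 100% = wells lacking pPAFAH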
Target sequence (Q13093 whole entry, looked up): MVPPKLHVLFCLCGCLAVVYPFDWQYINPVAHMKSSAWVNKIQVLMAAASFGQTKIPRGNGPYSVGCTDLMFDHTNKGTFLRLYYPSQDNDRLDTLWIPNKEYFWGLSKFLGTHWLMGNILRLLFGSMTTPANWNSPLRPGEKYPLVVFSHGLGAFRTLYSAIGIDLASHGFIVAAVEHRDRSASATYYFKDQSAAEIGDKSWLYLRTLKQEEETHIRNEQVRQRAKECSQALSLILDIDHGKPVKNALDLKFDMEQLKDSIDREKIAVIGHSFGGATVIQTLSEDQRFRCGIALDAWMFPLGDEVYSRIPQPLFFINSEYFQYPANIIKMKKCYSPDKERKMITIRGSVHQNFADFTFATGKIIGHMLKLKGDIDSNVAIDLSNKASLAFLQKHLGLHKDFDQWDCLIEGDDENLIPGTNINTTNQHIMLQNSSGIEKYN
PAFAH1B3 FP inh: inhibitors of human PAFAH1B3; recombinant PAFAH1B3, FP-rhodamine probe, fluorescence polarization; inhibition, % at 3.39 µM; 340,000 compounds, 0.28% hits;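 active means inhibition above the screen-wide average of all tested compounds plus 3 SD, cut at about 25% in these data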;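 further: 0% = enzyme with DMSO only and 100% = wells lacking PAFAH1B3 protein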
PAFAH2 confirm: confirmation of human PAFAH2 inhibitors; shares compounds with PAFAH2 FP inh; recombinant PAFAH2, FP-rhodamine activity probe, fluorescence polarization; inhibition, % at 3.39 µM; 2,300 compounds, 65% hits; AID 493030;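 active means mean inhibition over three repeats above a set limit taken from the earlier primary screen, cut at about 30% in these data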;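 further: inhibitor blocks binding of rhodamine activity probe so polarization falls; 0% = enzyme with DMSO and 100% = wells lacking PAFAH2 protein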
The depositor's hits bear a star; / = not tested or not shown.

SMILES | PAFAH2 FP inh | PAFAH1B2 FP inh | DAGLB inhibitor | ATG4B inh | pPAFAH FP inh | PAFAH1B3 FP inh | PAFAH2 confirm
CC1CCCC(C)N1C(=O)COC(=O)c1ccco1 (stereo not drawn) | 31* | 6 | 0 | -12 | -3 | 11 | 4
CNc1ccc(C(=O)OCC(=O)NC(=O)NC2CCCC2)cc1[N+](=O)[O-] | 41* | 4 | 4 | -12 | 3 | -1 | 18
O=C(CSc1nc2ccccc2o1)NC1CCCC1 | 2 | 7 | -2 | -8 | 4 | 3 | /
Cc1ccc(C(=O)ONc2ccc(N=O)cc2)cc1 | 57* | 0 | -9 | 0 | 10 | -4 | 52*
O=C(O)c1cccc(S(=O)(=O)NCc2cccs2)c1 | -2 | 6 | 2 | -6 | 6 | 4 | /
CC1C/C(=N\NC(N)=S)c2cc(Cl)ccc2S1 (stereo not drawn) | / | / | / | -6 | 2 | / | /
Cc1nn(C2CCS(=O)(=O)C2)c(Cl)c1/C=C/C(=O)OCC(=O)Nc1ccc2c(c1)OCO2 (stereo not drawn) | 83* | 3 | -1 | -11 | 2 | 9 | 80*
O=C(OCc1nnc(-c2ccccc2)o1)c1ccccc1 | 57* | 1 | -1 | -8 | 8 | 1 | 50*
CC(C)(C)OC(=O)n1cc(C(=O)c2ccccc2O)cn1 | 84* | 0 | 3 | 4 | 0 | 8 | 69*
CCn1c(SC(C)C(=O)NC2CCCC2)nc2cc(S(N)(=O)=O)ccc21 (stereo not drawn) | -2 | -5 | 1 | 5 | -6 | -5 | /
C[C@H](O)[C@@H]1C(=O)N2CCc3ccc(-c4ccccc4)cc3[C@@H]2C[C@@H]1N(C)C(=O)c1ccco1 | / | / | 0 | / | / | / | /
COc1ccc(C(=O)OCn2nnc3ccccc3c2=O)cc1OC | 36* | -5 | 0 | -12 | 3 | 5 | 46*
Cc1ccsc1C(=O)OCC(=O)Nc1nnc(-c2ccccc2)o1 | 3 | 5 | 0 | 10 | -10 | 7 | /
Cc1ccc(NS(=O)(=O)c2ccc(CCC(=O)NC3CC3)cc2)cc1 | -4 | 11 | 0 | -6 | 20 | 10 | /
Cc1ccc(CNC(=O)c2ccc(N3CCC4(CC3)CC(c3ccccc3)=NO4)c([N+](=O)[O-])c2)cc1 | -7 | 2 | 4 | 2 | -3 | 1 | /
Cn1c2ccccc2n2c(=O)c(Cl)c(-c3ccccc3)c(C#N)c12 | 39* | 5 | 2 | 8 | 5 | 12 | 24
COc1ccccc1C1NC(=O)NC(C)=C1C(=O)OC1CCCCC1 (stereo not drawn) | 7 | 7 | -2 | -1 | -2 | 0 | /
O=C(COC(=O)c1ccccc1Br)Nc1ccc(F)cc1 | 76* | 5 | -3 | 0 | 12 | 5 | 70*
COc1cccc(NC(=O)[C@H](NC(=O)[C@@H]2Cc3ccccc3CN2)c2ccccc2)c1 | -8 | -1 | -1 | -4 | 7 | 1 | /
CC(C)CNC(=O)/C=C/C=C/c1ccc2c(c1)OCO2 | -1 | -1 | -4 | -25 | 4 | -6 | /
CC(C)(C)c1ccc(C(=O)OCC(=O)NC2CC2)cc1 | 73* | 15 | -2 | -10 | / | 1 | 66*
COc1cc(C(=O)OCC(=O)Nc2ccc(C(C)=O)cc2)ccc1OCC(=O)N1CCOCC1 | 61* | 7 | 2 | -5 | 1 | 6 | 58*
COc1cc(C2c3c(c(C)c(C)oc3=O)Oc3c(C)c(C)oc(=O)c32)ccc1OS(=O)(=O)c1ccc(C)cc1 | -5 | -4 | -3 | 2 | 3 | 4 | /
Cc1cc2c(=O)oc(-c3ccccc3Br)nc2s1 | 69* | 3 | 2 | 10 | / | 5 | 52*
O=C(COC(=O)c1cccs1)Nc1ccccc1 | 77* | -5 | -2 | 14 | 8 | 4 | 78*
SMILES | PAFAH2 FP inh | PAFAH1B2 FP inh | DAGLB inhibitor | ATG4B inh | pPAFAH FP inh | PAFAH1B3 FP inh | PAFAH2 confirm
N#Cc1cccc(NC(=O)CSc2sc3c(O)cc(=O)[nH]c3c2C#N)c1 | 40* | 15 | 3 | 1 | 0 | 13 | -2
Cc1ccc2nc(-c3ccccc3O)c(Nc3ccc4c(c3)OCCO4)n2c1 | 5 | 3 | -2 | 28 | 23 | 7 | /
O=C(COC(=O)C12CC3CC(CC(O)(C3)C1)C2)Nc1cccc(Br)c1 | 74* | 10 | -2 | -14 | / | 8 | 69*
O=C(O)CCC(=O)Nc1ccc(C(=O)OCC(=O)c2ccc(Cl)cc2Cl)cc1 | 62* | 8 | -1 | 27 | -7 | 0 | 51*
COc1cc(/C=C/C(=O)OCC(=O)NCCC2=CCCCC2)cc(OC)c1OC | 33* | 4 | -7 | -11 | 13 | -4 | 10
Cc1ccc(O)c(O)c1 | / | / | / | / | 13 | / | /
C=CCNC(=O)/C=C/c1cccs1 | 8 | 7 | 0 | 0 | 2 | 1 | /
Cc1c(NC(=O)c2nn(C(C)C)c(=O)c3ccccc23)c(=O)n(-c2ccccc2)n1C | / | / | 0 | / | / | / | /
Cc1ccc(NC(=O)CSc2nc3ccccc3c(=O)n2CCCC(=O)NCCCN2CCOCC2)cc1C | -10 | -1 | -2 | 1 | 2 | 1 | /
O=C(CNC(=O)c1cc2c(n(-c3ccccc3)c1=O)CCCC2=O)c1ccccc1 | -5 | 0 | 2 | -6 | 6 | -2 | /
CCOC(=O)c1c(C)[nH]c(C(=O)OCC(=O)NC2(C#N)CCCCC2)c1C | 57* | 1 | -1 | -3 | 5 | 3 | 52*
CC12CCC(C(=O)N(CSC(=S)N/N=C\c3ccccc3O)C1=O)C2(C)C (stereo not drawn) | 38* | 11 | 12 | -9 | 5 | 5 | 25
O=C(COC(=O)c1cccc(S(=O)(=O)NCc2ccccc2)c1)NCC1CCCO1 (stereo not drawn) | 17 | 5 | -2 | -11 | 23 | -9 | /
NNC(=O)c1c(O)c2cccc3c2n(c1=O)CCC3 | -7 | -2 | -1 | 1 | 0 | 6 | /
O=C(c1cccc(Br)c1)N1CCCc2ccccc21 | -9 | 4 | -4 | 3 | -3 | -4 | /
O=C(CN1c2ccccc2S(=O)(=O)c2ccccc21)NCc1ccc(F)cc1 | 1 | 3 | -2 | -7 | -5 | 5 | /
O=C(COC(=O)c1ccc(F)c(S(=O)(=O)N2CCOCC2)c1)NC1CCCCC1 | 71* | 2 | -3 | -4 | 2 | -1 | 60*
N#Cc1cc(C(=O)Cc2ccccc2)c[nH]1 | -1 | 4 | -4 | 1 | 1 | 5 | /
CN(CC(=O)Nc1ccccc1Cl)C(=O)COC(=O)c1ccc(=O)n(Cc2ccccc2)n1 | 4 | -3 | 2 | -3 | 8 | 6 | /
COc1ccc(/C=C/C(=O)OCC(=O)NC2CCCC2)cc1OC | 83* | 2 | 4 | -3 | 10 | 16 | 78*

Assay outcomes (PubChem BioAssay)
